26 compounds from PubChem BioAssay (NCI) can be followed below.

Each structure is given as a SMILES string. About 83,000 compounds went through this panel and 20% of them were active in at least one assay; those are over-represented in the sample as a whole.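 Single-dose data. Exposure time 48 hours. Values below 10 considered active.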 A number with no mark means an inactive call. Active and inactive are the calls of the source.

Holding throughout (test): NCI-60 one-dose screen, 48 h (100 = growth as untreated, 0 = no growth, -100 = all killed)
Holding throughout (settings): 10 µM unless noted

In assay [1] the test system is DU-145 prostate.
In assay [2] the test system is K-562 leukemia.
For assay [3], the system named is MALME-3M melanoma.
Assay [4] concerns MDA-MB-231 breast.
Assay [5] has as its system RXF 393 renal.
Assay [6] relates to SF-268 CNS.
Assay [7] concerns SF-295 CNS.
For assay [8], the system named is SF-539 CNS.
Assay [9] deals with UACC-257 melanoma.
Assay [10] has as its system M14 melanoma.

In the case of `Cc1nc2sc(C(=O)Nc3cccc4ccccc34)c(N)c2cc1C(C)O` (stereo not given), the growth in [1] was 13.6%; in assay [2], 8.19% (active); in assay [3] it was 85.1%; in [4], 33.1%; in assay [5], 21.7%; in assay [6] it was 51.4%. Further, the growth in assay [7] was 10.8%; in assay [8], 0.0649% (active); in assay [9], 64%; in assay [10] it was 15.4%.
On to `O=C(CSC(=S)N1CCCCC1)Nc1ccccc1`, for which the growth in [1] is 106%; in assay [2] it was 90.2%; in assay [3] it was 101%; in [4], 103%; in [5], 110%; in assay [6] it was 93.3%. Besides, the growth is 103% in assay [7], 101% in assay [8], 92.4% in assay [9] and 98.6% in assay [10].
`C=C1C(=O)O[C@H]2[C@H]1CC/C(COC(=O)/C=C/c1cccnc1)=C\CC[C@@]1(C)O[C@@H]21`: the growth in assay [1] was 13.1%; in assay [2] it was 6.99% (active); in assay [3], -35.9% (active); in assay [4] it was 38.7%; in [5] it was -9.04% (active); in [6] it was 57.6%. Also, the growth in assay [7] is 84.4%; in [8], 6.08% (active); in [9] it was 28.9%; in assay [10], 26.3%.
As for `CN(C)CCCn1c2c(c3cc(-c4ccco4)ccc3c1=O)C(=O)c1ccccc1-2`, the growth was 66.8% in assay [1]; -75.1% (active) in [2]; 113% in assay [3]; 53.3% in [4]; 75.5% in assay [5]; 72.3% in [6]. The growth in assay [7] was 82.6%; in assay [8] it was 63.9%; in assay [9], 102%; in assay [10] it was 81.2%.
`COc1cc(-c2cn(-c3ccc(Cl)c(Cl)c3)c(=O)[nH]2)cc(OC)c1OC`: the growth in assay [1] was 100%; in assay [2], 84.3%; in [3], 60.9%; in assay [4], 71.5%; in assay [5], 86.4%; in assay [6] it was 87.6%. The growth was 104% in assay [7], 91.3% in [8], 87.4% in assay [9] and 95.2% in assay [10].
As to `O=c1[nH]nc(-c2ccc(Br)cc2)c2sc(NC(=S)Nc3ccc(Cl)cc3)nc12`, the growth in assay [1] is 110%; in assay [2], 98.6%; in [3] it was 94.2%; in assay [4] it was 92.4%; in assay [5], 111%; in assay [6] it was 100%. The growth in [7] is 96.8%; in [8] it was 103%; in assay [9] it was 113%; in assay [10], 95.3%.
Take `CCCCC1=c2c([nH]c3ccc(OC)cc23)=NC2C=CC=NC12` (stereo not given): the growth in assay [1] was 98.8%; in assay [2] it was 72.1%; in assay [3] it was 108%; in assay [4], 79.9%; in [5], 92.8%; in assay [6] it was 93.1%. In addition, the growth is 106% in [7], 93.7% in assay [8], 126% in [9] and 101% in [10].
Take `Cc1c(Cl)cccc1NC(=O)c1sc2nc3c(cc2c1N)CCCCCC3`: the growth in assay [1] was 9.29% (active); in [2] it was 9.93% (active); in assay [3] it was 58%; in assay [4], 34.2%; in [5], 12.2%; in assay [6], 35.7%. The growth is 24.6% in assay [7], 0.159% (active) in assay [8], 59.6% in assay [9] and 8.66% (active) in [10].
As for `Cc1cc(C)n(-c2nc(-c3cccs3)c(C#N)c(=O)[nH]2)n1`, the growth in [1] was 101%; in [2], 87.4%; in assay [3] it was 92.6%; in assay [4], 108%; in assay [5] it was 115%; in assay [6], 82.3%. Moreover, the growth is 92.3% in assay [7], 97.5% in [8], 98.7% in [9] and 101% in assay [10].
Turning to `COc1ccc(C(=O)c2cc(OC)c(OC)c(OC)c2)cc1OC(=O)CCl`, the growth in assay [1] was 5.3% (active); in assay [2], 13.3%; in [3], 71%; in assay [4], 34.4%; in assay [5], 56.6%; in [6] it was 37.3%. Further, the growth is 17.3% in [7], 1.91% (active) in [8], 48.9% in assay [9] and 5.59% (active) in assay [10].
On to `Cc1cc(C)nc(NS(=O)(=O)c2ccc(Nc3ccc4c5c(n(CCCN(C)C)c(=O)c4c3)-c3ccccc3C5=O)cc2)n1`, for which the growth in assay [1] is 69%; in assay [2], 74.7%; in [3] it was 102%; in assay [4], 108%; in assay [5], 115%; in [6], 77.9%. In addition, the growth is 83.3% in [7], 96.3% in [8], 108% in assay [9] and 89.8% in [10].
With `COc1ccc2c(c1)Oc1nc(N)c(C#N)c(N)c1C2Sc1ccc(SC)cc1` (stereo not given), the growth was 46.2% in assay [1]; 2.45% (active) in [2]; -22.5% (active) in assay [3]; 10.5% in [4]; -54.8% (active) in assay [5]; 61.4% in [6]. The growth in assay [7] is 80.8%; in assay [8] it was 14.7%; in assay [9] it was 67.3%; in assay [10], 27.6%.
Turning to `NC(=O)c1ccc2nc3c(n2c1)C(=O)C(=O)c1ccccc1-3`, the growth in assay [1] was -96.3% (active); in [2], -28.2% (active); in [3], -97.3% (active); in assay [4], -17.3% (active); in assay [5], -96.5% (active); in [6] it was -70.2% (active). Further, the growth in [7] was -98.7% (active); in assay [8], -98.5% (active); in assay [9] it was -98.3% (active); in assay [10], -88% (active).
For the compound `COc1ccc2nc(-c3ccc(OC)c(OC)c3)cc(-c3nnc(SCC(=O)Nc4ccc(C(C)=O)cc4)o3)c2c1`, the growth in [1] was 108%; in assay [2] it was 99.2%; in [3] it was 109%; in assay [4], 99.5%; in [5], 102%; in assay [6], 104%. The growth was 100% in assay [7], 96% in assay [8], 101% in [9] and 105% in [10].
For `O=C(Nc1nc(-c2ccccc2Cl)cs1)c1cc(-c2ccc(Br)cc2)nc2ccccc12`, the growth is 69.3% in assay [1]; 23.5% in [2]; 75.1% in assay [3]; 27.3% in [4]; 59% in [5]; 66.4% in assay [6]. Besides, the growth in assay [7] is 34.4%; in [8] it was 76.1%; in [9], 29.5%; in assay [10], 62.5%.
`C#CCN1C(=O)c2ccccc2N(CC#C)C12CCN(Cc1cn(CC(=O)Nc3ccccc3C(N)=O)nn1)CC2`: the growth in assay [1] is 98.7%; in [2] it was 92.4%; in [3], 102%; in [4], 89.9%; in [5], 90.5%; in assay [6] it was 91.7%. Also, the growth in assay [7] was 85.5%; in [8], 91.5%; in assay [9], 103%; in [10], 89.3%.
On to `CCC1S/C(=N\N=C(/C)c2ccc[nH]2)N(c2ccccc2)C1=O` (stereo not given), for which the growth is 122% in assay [1]; 72.8% in assay [2]; 85.5% in assay [3]; 100% in assay [4]; 91.4% in [5]; 109% in assay [6]. In addition, the growth is 120% in [7], 119% in assay [8], 104% in [9] and 115% in assay [10].
Consider `Cc1ccc(C2CC(c3ccc(Nc4nc(NCCO)nc(NCCO)n4)cc3)=NN2c2ccc(Cl)cc2)cc1` (stereo not given), for which the growth was 62.6% in assay [1]; 14.9% in [2]; 67.3% in [3]; 66.9% in assay [4]; -12.6% (active) in assay [5]; 56.8% in assay [6]. Besides, the growth is 30.3% in assay [7], 39% in assay [8], 75.1% in assay [9] and 61.4% in assay [10].
`N#Cc1ccc(N2Cc3cc(Cl)ccc3OC3=C2C(=O)N(Cc2ccc(F)cc2)C3=O)cc1`: the growth in [1] is -91.8% (active); in assay [2], -21.6% (active); in assay [3], -72.3% (active); in assay [4], -0.424% (active); in [5], -56.8% (active); in [6] it was -58.4% (active). The growth was 66.6% in assay [7], -65.7% (active) in assay [8], -64% (active) in assay [9] and -68.4% (active) in [10].
On to `Cc1cccc(C)c1Nc1nnc(-c2ccc(F)cc2)o1`, for which the growth is 99.9% in assay [1]; 118% in assay [2]; 96.5% in assay [3]; 104% in assay [4]; 98.5% in [5]; 96.2% in assay [6]. Further, the growth in assay [7] is 102%; in assay [8], 99.7%; in assay [9], 116%; in assay [10], 96.8%.
As for `c1ccc(Sc2ncccn2)nc1`, the growth in assay [1] is 109%; in assay [2], 90%; in assay [3] it was 111%; in [4], 109%; in assay [5], 110%; in assay [6], 104%. In addition, the growth in assay [7] was 109%; in [8] it was 96%; in assay [9], 99.2%; in [10], 99.2%.
On to `COC(=O)/C=C1\SC(=Nc2ccc(F)cc2)N(CCc2c[nH]c3ccccc23)C1=O`, for which the growth in assay [1] is 102%; in [2], 88%; in assay [3], 99.9%; in [4] it was 96.9%; in [5] it was 110%; in assay [6], 104%. Further, the growth is 97.7% in assay [7], 109% in assay [8], 72.4% in assay [9] and 102% in assay [10].
For `COc1ccc(NC(=O)c2ccc(Nc3ncnc4[nH]c(C)c(C)c34)cc2)cc1`, the growth in assay [1] is 107%; in assay [2], 105%; in assay [3] it was 114%; in assay [4], 104%; in [5], 105%; in assay [6], 91.4%. Further, the growth in [7] is 96.6%; in assay [8] it was 97.5%; in assay [9], 101%; in assay [10], 110%.
As to `CN(CCC#N)C(=O)Nc1ccccc1`, the growth in assay [1] was 115%; in assay [2], 96.2%; in [3], 100%; in assay [4], 116%; in assay [5] it was 114%; in assay [6], 106%. In addition, the growth in assay [7] was 109%; in [8], 105%; in assay [9], 94.1%; in [10] it was 109%.
Turning to `O=C1Nc2ccccc2C12C=C(c1ccccc1)Nc1c2c(-c2ccccc2)nn1-c1ccccc1` (stereo not given), the growth in assay [1] is 83.4%; in [2], 37.5%; in assay [3], 98.5%; in [4] it was 85.6%; in assay [5], 5.5% (active); in [6], 58.5%. Also, the growth was 42.1% in assay [7], 86.4% in [8], 88.7% in [9] and 58.2% in assay [10].
For `Cc1nc2sc(C(=O)Nc3cccc(Cl)c3C)c(N)c2cc1C(C)O` (stereo not given), the growth in [1] is 20%; in [2] it was 7.36% (active); in [3], 71%; in assay [4], 47.5%; in [5], 3.16% (active); in assay [6], 47.9%. Moreover, the growth in assay [7] was 15%; in assay [8] it was -12.5% (active); in [9] it was 46.9%; in [10] it was 23.4%.
